Assay results as given in the supplement of paper PMC4466140.

Assays:
Assay in all cases: SPOT peptide array binding signal intensity (averaged, normalized) (arbitrary units (background-subtracted, floor 0; scale differs between SH3 domains)); higher = stronger binding of the SH3 domain to the peptide
AgAbp1 = molecular target: AgAbp1
Outline: (§1)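 GST-SH3 fusions from four yeast species, purified on glutathione Sepharose, were incubated at 10 μg/ml overnight at 4°C on membranes of synthetic 15-mer peptides in which cysteines were replaced with serines. Binding signal is the normalized, background-subtracted spot intensity averaged over replicates, in domain-specific arbitrary units.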

AgBbc1 = molecular target: AgBbc1
Outline: as §1

AgBem1-D1 = molecular target: AgBem1-D1
Outline: as §1

AgBzz1-D1 = molecular target: AgBzz1-D1
Outline: as §1

AgBzz1-D2 = molecular target: AgBzz1-D2
Outline: as §1

AgCyk3 = molecular target: AgCyk3
Outline: as §1

AgFus1 = molecular target: AgFus1
Outline: as §1

AgHof1 = molecular target: AgHof1
Outline: as §1

AgHse1 = molecular target: AgHse1
Outline: as §1

AgLsb1 = molecular target: AgLsb1
Outline: as §1

AgLsb4 = molecular target: AgLsb4
Outline: as §1

AgMyo5 = molecular target: AgMyo5
Outline: as §1

AgNbp2 = molecular target: AgNbp2
Outline: as §1

AgRvs167 = molecular target: AgRvs167
Outline: as §1

AgSho1 = molecular target: AgSho1
Outline: as §1

AgSla1-D1-D2 = molecular target: AgSla1-D1-D2
Outline: as §1

AgSla1-D3 = molecular target: AgSla1-D3
Outline: as §1

CaAbp1-D1 = molecular target: CaAbp1-D1
Outline: as §1

CaAbp1-D2 = molecular target: CaAbp1-D2
Outline: as §1

CaBbc1 = molecular target: CaBbc1
Outline: as §1

CaBem1-D1 = molecular target: CaBem1-D1
Outline: as §1

CaBzz1-D1 = molecular target: CaBzz1-D1
Outline: as §1

CaBzz1-D2 = molecular target: CaBzz1-D2
Outline: as §1

CaCyk3 = molecular target: CaCyk3
Outline: as §1

CaFus1 = molecular target: CaFus1
Outline: as §1

CaHof1 = molecular target: CaHof1
Outline: as §1

CaHse1 = molecular target: CaHse1
Outline: as §1

CaLsb1 = molecular target: CaLsb1
Outline: as §1

CaLsb4 = molecular target: CaLsb4
Outline: as §1

CaMyo5 = molecular target: CaMyo5
Outline: as §1

CaNbp2 = molecular target: CaNbp2
Outline: as §1

CaRvs167 = molecular target: CaRvs167
Outline: as §1

CaRvs167-3 = molecular target: CaRvs167-3
Outline: as §1

CaSho1 = molecular target: CaSho1
Outline: as §1

CaSla1-D1-D2 = molecular target: CaSla1-D1-D2
Outline: as §1

CaSla1-D3 = molecular target: CaSla1-D3
Outline: as §1

ScAbp1 = molecular target: ScAbp1
Outline: as §1

ScBbc1 = molecular target: ScBbc1
Outline: as §1

ScBem1-D1 = molecular target: ScBem1-D1
Outline: as §1

ScBzz1-D1 = molecular target: ScBzz1-D1
Outline: as §1

ScBzz1-D2 = molecular target: ScBzz1-D2
Outline: as §1

ScCyk3 = molecular target: ScCyk3
Outline: as §1

ScFus1 = molecular target: ScFus1
Outline: as §1

ScHof1 = molecular target: ScHof1
Outline: as §1

ScHse1 = molecular target: ScHse1
Outline: as §1

ScLsb1 = molecular target: ScLsb1
Outline: as §1

ScLsb2 = molecular target: ScLsb2
Outline: as §1

ScLsb3 = molecular target: ScLsb3
Outline: as §1

ScLsb4 = molecular target: ScLsb4
Outline: as §1

ScMyo3 = molecular target: ScMyo3
Outline: as §1

ScMyo5 = molecular target: ScMyo5
Outline: as §1

ScNbp2 = molecular target: ScNbp2
Outline: as §1

ScPex13 = molecular target: ScPex13
Outline: as §1

ScRvs167 = molecular target: ScRvs167
Outline: as §1

ScSho1 = molecular target: ScSho1
Outline: as §1

ScSla1-D1-D2 = molecular target: ScSla1-D1-D2
Outline: as §1

ScSla1-D3 = molecular target: ScSla1-D3
Outline: as §1

SpAbp1-D1 = molecular target: SpAbp1-D1
Outline: as §1

SpBbc1 = molecular target: SpBbc1
Outline: as §1

SpBzz1-D1 = molecular target: SpBzz1-D1
Outline: as §1

SpBzz1-D2 = molecular target: SpBzz1-D2
Outline: as §1

SpCyk3 = molecular target: SpCyk3
Outline: as §1

SpHof1 = molecular target: SpHof1
Outline: as §1

SpHof1-2 = molecular target: SpHof1-2
Outline: as §1

SpHof1-3 = molecular target: SpHof1-3
Outline: as §1

SpHse1 = molecular target: SpHse1
Outline: as §1

SpLsb1 = molecular target: SpLsb1
Outline: as §1

SpLsb4 = molecular target: SpLsb4
Outline: as §1

SpMyo1 = molecular target: SpMyo1
Outline: as §1

SpNbp2 = molecular target: SpNbp2
Outline: as §1

SpPex13 = molecular target: SpPex13
Outline: as §1

SpRvs167 = molecular target: SpRvs167
Outline: as §1

SpSla1-D1-D2 = molecular target: SpSla1-D1-D2
Outline: as §1

SpSla1-D3 = molecular target: SpSla1-D3
Outline: as §1

Binder: AVPPPPPPPPLPESL
- SPOT peptide array binding signal intensity (AgAbp1): 8.5
- SPOT peptide array binding signal intensity (AgBbc1): 0.5
- SPOT peptide array binding signal intensity (AgBem1-D1): ≤ 0
- SPOT peptide array binding signal intensity (AgBzz1-D1): 1
- SPOT peptide array binding signal intensity (AgBzz1-D2): 5.5
- SPOT peptide array binding signal intensity (AgCyk3): ≤ 0
- SPOT peptide array binding signal intensity (AgFus1): 2
- SPOT peptide array binding signal intensity (AgHof1): 182
- SPOT peptide array binding signal intensity (AgHse1): 26
- SPOT peptide array binding signal intensity (AgLsb1): 0.5
- SPOT peptide array binding signal intensity (AgLsb4): 3
- SPOT peptide array binding signal intensity (AgMyo5): 188
- SPOT peptide array binding signal intensity (AgNbp2): 18
- SPOT peptide array binding signal intensity (AgRvs167): 0.667
- SPOT peptide array binding signal intensity (AgSho1): 1
- SPOT peptide array binding signal intensity (AgSla1-D1-D2): ≤ 0
- SPOT peptide array binding signal intensity (AgSla1-D3): 2
- SPOT peptide array binding signal intensity (CaAbp1-D1): 1
- SPOT peptide array binding signal intensity (CaAbp1-D2): 1
- SPOT peptide array binding signal intensity (CaBbc1): ≤ 0
- SPOT peptide array binding signal intensity (CaBem1-D1): 1
- SPOT peptide array binding signal intensity (CaBzz1-D1): 951
- SPOT peptide array binding signal intensity (CaBzz1-D2): 158
- SPOT peptide array binding signal intensity (CaCyk3): ≤ 0
- SPOT peptide array binding signal intensity (CaFus1): 2
- SPOT peptide array binding signal intensity (CaHof1): 0.5
- SPOT peptide array binding signal intensity (CaHse1): 4.75
- SPOT peptide array binding signal intensity (CaLsb1): 0.5
- SPOT peptide array binding signal intensity (CaLsb4): ≤ 0
- SPOT peptide array binding signal intensity (CaMyo5): 29
- SPOT peptide array binding signal intensity (CaNbp2): 23.5
- SPOT peptide array binding signal intensity (CaRvs167): 3.67
- SPOT peptide array binding signal intensity (CaRvs167-3): 1.5
- SPOT peptide array binding signal intensity (CaSho1): 4.5
- SPOT peptide array binding signal intensity (CaSla1-D1-D2): ≤ 0
- SPOT peptide array binding signal intensity (CaSla1-D3): ≤ 0
- SPOT peptide array binding signal intensity (ScAbp1): ≤ 0
- SPOT peptide array binding signal intensity (ScBbc1): ≤ 0
- SPOT peptide array binding signal intensity (ScBem1-D1): ≤ 0
- SPOT peptide array binding signal intensity (ScBzz1-D1): 13
- SPOT peptide array binding signal intensity (ScBzz1-D2): ≤ 0
- SPOT peptide array binding signal intensity (ScCyk3): 1
- SPOT peptide array binding signal intensity (ScFus1): ≤ 0
- SPOT peptide array binding signal intensity (ScHof1): 13.5
- SPOT peptide array binding signal intensity (ScHse1): 34
- SPOT peptide array binding signal intensity (ScLsb1): ≤ 0
- SPOT peptide array binding signal intensity (ScLsb2): ≤ 0
- SPOT peptide array binding signal intensity (ScLsb3): ≤ 0
- SPOT peptide array binding signal intensity (ScLsb4): ≤ 0
- SPOT peptide array binding signal intensity (ScMyo3): 1190
- SPOT peptide array binding signal intensity (ScMyo5): 712
- SPOT peptide array binding signal intensity (ScNbp2): 22
- SPOT peptide array binding signal intensity (ScPex13): 538
- SPOT peptide array binding signal intensity (ScRvs167): 2.33
- SPOT peptide array binding signal intensity (ScSho1): ≤ 0
- SPOT peptide array binding signal intensity (ScSla1-D1-D2): ≤ 0
- SPOT peptide array binding signal intensity (ScSla1-D3): 1.25
- SPOT peptide array binding signal intensity (SpAbp1-D1): 6
- SPOT peptide array binding signal intensity (SpBbc1): 3
- SPOT peptide array binding signal intensity (SpBzz1-D1): 3120
- SPOT peptide array binding signal intensity (SpBzz1-D2): 4.25
- SPOT peptide array binding signal intensity (SpCyk3): ≤ 0
- SPOT peptide array binding signal intensity (SpHof1): ≤ 0
- SPOT peptide array binding signal intensity (SpHof1-2): ≤ 0
- SPOT peptide array binding signal intensity (SpHof1-3): ≤ 0
- SPOT peptide array binding signal intensity (SpHse1): 10.5
- SPOT peptide array binding signal intensity (SpLsb1): 4.75
- SPOT peptide array binding signal intensity (SpLsb4): 27
- SPOT peptide array binding signal intensity (SpMyo1): 980
- SPOT peptide array binding signal intensity (SpNbp2): 16
- SPOT peptide array binding signal intensity (SpPex13): ≤ 0
- SPOT peptide array binding signal intensity (SpRvs167): 64.7
- SPOT peptide array binding signal intensity (SpSla1-D1-D2): 1
- SPOT peptide array binding signal intensity (SpSla1-D3): ≤ 0
